Screens (PubChem BioAssay)
Rows were chosen to be rich in hits. Some 3.4% of all compounds tested hit in one or more screens of this group.
PP5 primary: blocks human protein phosphatase 5 activity | P53041 | purified PP5c, OMFP substrate fluorescence | inhibition, % at 6.7 µM | 320,000 tested, 0.18% active;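 active means inhibition above the campaign's mean inhibition across all tested compounds plus 3 SD, cut at about 9.5% in these data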;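 further: 0% = DMSO only and 100% = 100 µM cantharidin control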
Target sequence (P53041 whole entry, looked up): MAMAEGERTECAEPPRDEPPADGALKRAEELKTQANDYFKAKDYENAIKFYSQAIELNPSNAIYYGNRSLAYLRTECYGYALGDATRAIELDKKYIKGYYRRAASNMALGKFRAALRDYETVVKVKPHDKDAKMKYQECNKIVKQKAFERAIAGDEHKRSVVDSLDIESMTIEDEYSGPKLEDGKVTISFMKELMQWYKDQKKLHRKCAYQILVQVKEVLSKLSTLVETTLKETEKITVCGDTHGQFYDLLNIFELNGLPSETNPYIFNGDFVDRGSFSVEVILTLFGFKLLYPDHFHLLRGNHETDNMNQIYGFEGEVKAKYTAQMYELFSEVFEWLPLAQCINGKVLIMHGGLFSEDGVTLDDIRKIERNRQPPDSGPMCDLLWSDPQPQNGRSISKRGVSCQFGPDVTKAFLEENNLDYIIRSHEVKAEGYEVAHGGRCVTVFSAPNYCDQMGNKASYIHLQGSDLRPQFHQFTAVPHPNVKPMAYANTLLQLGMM
PAFAH2 inh: inhibitors of human PAFAH2; Q99487; 340,000 tested, 0.99% active; recombinant PAFAH2, FP-rhodamine activity probe, fluorescence polarization; inhibition, % at 3.39 µM;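 active means inhibition above the mean over all tested compounds plus 3 SD, cut at about 30% in these data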;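 further: inhibitors block probe labeling of enzyme so polarization drops; 0% = enzyme with DMSO and 100% = wells lacking PAFAH2 protein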
PP1 counter: blocks human PP1-alpha phosphatase, a PP5 counter-screen; inhibition, % at 6.7 µM; P62136; purified PP1alpha, OMFP fluorescence; 320,000 tested, 0.9% active; AID 2235;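 active means inhibition above the mean inhibition of all tested compounds plus 3 SD, computed separately for each screening campaign, cut at about 15% in these data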
PAFAH1B3 FP inh: PAFAH1B3 (human) inhibition; Q15102; recombinant PAFAH1B3, FP-rhodamine probe, fluorescence polarization; inhibition, % at 3.39 µM; 340,000 tested, 0.28% active; AID 492972;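 active means inhibition above the screen-wide average of all tested compounds plus 3 SD, cut at about 25% in these data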;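 further: 0% = enzyme with DMSO only and 100% = wells lacking PAFAH1B3 protein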
PAFAH1B2 inh: inhibitors of human PAFAH1B2; recombinant PAFAH1B2, FP-rhodamine activity probe, fluorescence polarization; inhibition, % at 3.39 µM; 340,000 tested, 1.2% active;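 active means inhibition above the mean of all tested compounds plus 3 SD, cut at about 24% in these data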;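 further: 0% = enzyme with DMSO and 100% = wells lacking PAFAH1B2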
Target sequence (P68402 whole entry, looked up): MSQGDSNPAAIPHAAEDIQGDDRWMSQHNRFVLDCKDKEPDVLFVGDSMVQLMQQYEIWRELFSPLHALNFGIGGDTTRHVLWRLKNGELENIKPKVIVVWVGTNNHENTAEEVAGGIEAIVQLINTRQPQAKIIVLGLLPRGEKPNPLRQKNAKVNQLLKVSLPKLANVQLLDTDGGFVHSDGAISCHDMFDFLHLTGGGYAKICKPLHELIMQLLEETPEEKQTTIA
pPAFAH inh: pPAFAH (human) enzyme inhibition. Q13093. recombinant pPAFAH, FP-rhodamine probe fluorescence polarization. inhibition, % at 3.39 µM. 330,000 tested, 1.5% active;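 active means inhibition above the mean inhibition across the screen plus 3 SD, cut at about 25% in these data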;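 further: inhibitors block binding of the rhodamine activity-based probe so polarization drops; 0% = enzyme with DMSO and 100% = wells lacking pPAFAH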
Active calls of the source: *; / = no result shown.

SMILES | PP5 primary | PAFAH2 inh | PP1 counter | PAFAH1B3 FP inh | PAFAH1B2 inh | pPAFAH inh
O=c1[nH]c2c(cnn2-c2ccc(Cl)cc2)c(=O)n1-c1cccc(Cl)c1 | 1.0 | -0.1 | -0.4 | 9.6 | 17.6 | -0.2
CCC(CO)Oc1cc(NCc2ccc(Cl)cc2)c2ncn(C(C)C)c2c1 (stereo not drawn) | / | 6.2 | / | 7.4 | 28.3* | 7.8
c1cncc(CSc2ccc(-c3cccs3)nn2)c1 | -1.9 | 0.9 | -2.5 | 0.5 | 3.6 | 1.9
CC(=O)c1cccc(NC(=O)CCNS(=O)(=O)c2cccc(C(C)=O)c2)c1 | 0.1 | -3.2 | 1.0 | 11.6 | -3.2 | 1.6
COC(=O)c1cccc(S(=O)(=O)N2CCC(C)CC2)c1 | 2.9 | -3.5 | 0.3 | -4.7 | 26.3* | 7.6
O=C(N/N=C/c1ccc([N+](=O)[O-])o1)c1cn(-c2ccccc2)nc1-c1ccc(Cl)cc1 | -2.4 | -7.2 | 6.8 | -1.9 | -0.5 | 11.3
CCOC(=O)Nc1nnc(Cc2ccc(Cl)c(Cl)c2)s1 | 0.9 | -2.6 | -0.8 | 4.7 | 5.3 | 3.3
O=C(O)c1cc([N+](=O)[O-])ccc1NCCCc1ccccc1 | 0.1 | 13.8 | 0.9 | 3.0 | 50.5* | 26.6*
NC(=O)COc1cccc2cccnc12 | 0.4 | -3.2 | -2.2 | -0.1 | 0.8 | -0.5
Cc1ccc(C(=O)OCC(=O)NC(C)C2CC3CCC2C3)cc1N (stereo not drawn) | / | 83.8* | / | 7.3 | 7.4 | 30.4*
COc1ccc2ccc3ccc(OC)c(OC(C)=O)c3c2c1 | / | 7.6 | / | 5.2 | 3.8 | /
Cc1cccnc1NS(=O)(=O)c1cccc([N+](=O)[O-])c1 | 3.9 | 2.4 | 1.0 | -4.7 | -0.1 | -1.0
CC(CCc1ccccc1)NC(=O)COC(=O)C1=COCCO1 (stereo not drawn) | -1.7 | 22.8 | -5.8 | 3.9 | 5.3 | 7.0
COCCCn1c(SCc2ccc(OC)cc2)nc2cc(OC)c(OC)cc2c1=N | 1.1 | 4.7 | 0.4 | 11.9 | 6.9 | 25.4*
CC12CCC(c3c(C(=O)O)nn(-c4ccc(F)cc4)c31)C2(C)C (stereo not drawn) | 1.2 | -2.2 | 15.4* | 1.4 | 7.4 | -6.1
CC(=O)NC(CC(=O)OCC(=O)Nc1cc(S(=O)(=O)N2CCCCC2)ccc1C)c1ccccc1 (stereo not drawn) | / | 7.2 | / | 5.3 | 2.5 | 3.4
Cc1cc(SCC(=O)N/N=C/c2ccc(O)c(O)c2)c(C)cc1Br | 0.7 | -7.8 | 1.2 | 22.5 | 3.1 | 25.8*
Cc1ccc(NS(=O)(=O)c2ccc(OCC(=O)NCc3cccnc3)cc2)cc1 | 1.2 | -4.4 | -3.0 | 4.8 | 1.8 | 25.8*
COc1cccc2cc(C(=O)C3=C(O)C(=O)N(c4cc(C)on4)C3c3cccs3)oc12 (stereo not drawn) | 1.7 | 15.2 | 23.0* | 5.9 | 2.8 | 20.4
O=C(O)c1cccc(NC(=S)N/N=C/c2ccccc2OCc2ccc(Br)cc2)c1 | -3.9 | -38.8 | 17.0* | 2.0 | 9.4 | 10.1
Cc1ccc(/C=C/C(O)=C2/C(=O)N(C)C3(C)CC2c2ccccc2O3)cc1 (stereo not drawn) | 4.2 | -6.1 | -1.1 | -1.9 | -2.4 | 2.2
Oc1ccccc1Nc1nc(NCc2ccco2)c2ccccc2n1 | 5.8 | 4.5 | 7.0 | 11.9 | 1.2 | 7.8
CCOC(=O)c1sc(NC(=O)CCN2C(=O)c3ccccc3C2=O)c(C(=O)OCC)c1C | 0.5 | -6.3 | 8.1 | -6.0 | 0.0 | -3.6
CCN(c1ccc(OC)cc1)S(=O)(=O)c1ccc2c(c1)CC(C)N2C(=O)C1CC1 (stereo not drawn) | 0.6 | 10.8 | 2.4 | 9.9 | 1.1 | -0.3
Cc1[nH]c2ccccc2c1C(=O)CN1C(=O)NC(C)(c2ccc(Cl)cc2Cl)C1=O (stereo not drawn) | 4.5 | -9.0 | -0.3 | -9.0 | 0.2 | 5.9
SMILES | PP5 primary | PAFAH2 inh | PP1 counter | PAFAH1B3 FP inh | PAFAH1B2 inh | pPAFAH inh
CCN(CC)S(=O)(=O)c1ccc(C(=O)Nc2nnc(COC)o2)cc1 | 2.8 | 0.9 | 4.6 | 2.2 | 3.4 | 4.6
Cc1ccc(C2C(C#N)=C(N)Oc3n[nH]c(C)c32)cc1 (stereo not drawn) | 0.4 | 5.7 | -2.3 | 8.4 | 9.9 | 2.8
COc1ccccc1CNC(=O)COC(=O)c1ccccc1SCC(=O)N1CCCC1 | -1.8 | 28.5 | -1.2 | -0.3 | -1.1 | 0.7
CCOC(=O)C1CCCN(S(=O)(=O)c2ccc(S(=O)(=O)N3CCCC3)cc2)C1 (stereo not drawn) | -1.9 | 14.8 | -1.1 | 6.9 | -3.5 | -5.3
Cn1c(=O)c(C(=O)c2ccccc2)c(O)c2ccccc21 | -0.2 | / | -3.5 | / | / | -4.2
CCc1ccc(Nc2n[n+](-c3ccccc3)c(-c3ccc(OCc4ccccc4)cc3)s2)cc1 | 0.5 | -14.8 | 12.4 | -4.7 | 1.1 | 5.5
O=C(O)c1ccccc1-c1ccccc1C(=O)Nc1ccc2c(c1)[nH]c(=O)c1ccccc12 | 2.5 | 2.7 | 15.2* | 8.1 | 4.2 | 10.0
Oc1ccc(CNc2ccccc2F)c2cccnc12 | 2.6 | 1.3 | 2.9 | 12.2 | 6.0 | 0.2
Cc1ccc(SCc2nc3ccccc3n2CC(=O)Nc2c(C)cccc2C)cc1 | 1.2 | -8.3 | 16.0* | -12.0 | 3.7 | -2.4
Cc1ccc(-c2cc(C(=O)NC3=NCCS3)c3cc(Br)ccc3n2)o1 | 4.2 | / | 19.4* | / | / | 17.0
COc1ccc(/C=C(\C#N)C(=O)Nc2cccc3ncccc23)cc1OC | -0.6 | -1.1 | 5.1 | 9.4 | 2.3 | 0.7
Cc1ccc(NC(=O)CSc2n[nH]c(-c3ccncc3)n2)cc1C | 1.8 | -2.9 | 1.6 | -0.3 | 3.6 | 28.9*
CC(=O)Nc1ccc(NC(=O)COc2ccc(-c3ccc(C#N)cc3)cc2)cc1 | -2.2 | 4.8 | 16.6* | 0.1 | -3.3 | 0.5
Cc1[nH]nc2c1C(c1ccc(Cl)cc1)C(C#N)=C(N)O2 (stereo not drawn) | -0.7 | -3.2 | -3.2 | 8.0 | 28.4* | 4.0
O=C(C[C@H]1C/C=C\C[C@@H](Cc2ccc(F)cc2)C(=O)OC[C@H]2CCCN2C1=O)N[C@H](CO)Cc1ccccc1 | / | 7.3 | / | -6.0 | 28.5* | -5.8
CCN(CC)C(=O)CSc1nc(O)cc(=O)n1-c1ccccc1OC | -1.8 | 0.3 | -2.5 | -5.0 | 3.8 | 25.0*
O=C(N/N=C/C1C(c2ccccc2)C1(Cl)Cl)c1cccc(Cl)c1 (stereo not drawn) | 0.8 | -7.6 | 4.0 | 1.6 | 29.0* | 2.0
CCOC(=O)c1cc(CC)sc1NC(=O)C1CC(=O)NN1Cc1ccccc1 (stereo not drawn) | 6.5 | -11.4 | 6.3 | 2.6 | 1.0 | 31.8*
Cc1cccc(Oc2ccccc2NS(=O)(=O)c2ccc(CCC(=O)O)cc2)c1 | -2.0 | -0.2 | 0.0 | 0.4 | 1.5 | 9.9
COc1ccc(CCNc2nc(-c3ccncc3)cs2)cc1OC | -0.6 | 3.9 | -1.2 | 1.5 | 3.1 | 7.4
CCOC(=O)/C(C#N)=C/c1cc(C)n(-c2ccc(C)cc2)c1C | 0.8 | -4.9 | -7.3 | 6.0 | -1.1 | 26.1*
CC1CCc2sc(C(=O)N3CCN(c4ncccn4)CC3)cc2C1 (stereo not drawn) | -0.3 | 5.0 | 1.3 | -6.7 | 0.3 | 27.9*
Cc1ccc(-n2nc(-c3cccnc3)cc2C(=O)N2CCOCC2)c(C)c1 | 0.9 | 9.9 | 4.3 | 3.9 | 3.9 | 7.3
CC(CCc1ccccc1)NC(=O)COC(=O)C12CC3CC(CC(Br)(C3)C1)C2 (stereo not drawn) | 2.1 | -6.0 | 1.6 | 7.4 | 45.3* | 4.1
